The list is not random: actives were taken first. Their share in the collection is about 17%.
TDP1 cell CPT = DT40-hTDP1 cell growth loss with CPT. chicken DT40 Tdp1-/-;hTDP1 cells + 20 nM CPT, ATP luminescence, 48 h. Potency, µM (highest dose often 46.2 µM), inactives show top-dose activity change, negative = growth inhibition, actives largely listed as inhibitors. 12% of 420,000 active. AID 686979; note: % is set by controls: 0 for no effect and ±100 for the full control effect; nearly all actives have a fitted effect of over 55% in size
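Cell growth measured by CellTiter-Glo luminescence after a minimum 48 h, 37 C compound exposure with 20 nM CPT in Tdp1-knockout DT40 cells stably expressing hTDP1, seeded 400/well; qHTS titration format.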
HepG2 viability = HepG2 cytotoxicity, counter-screen for TGF-b inhibitors. HepG2 CAGA-GFP viability, ATP luminescence, 18 h. Potency, µM (titrated, usually from 46.1 µM), for the others: at the top dose activity change, negative = cytotoxicity, usual class: cytotoxic. 0.76% of 410,000 active. AID 588856
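HepG2 CAGA-GFP cells (1000/well, DMEM with 1% FBS) received compound, then TGF-beta at 500 pg/mL final, and were incubated 18 hours at 37 degrees C. Viability was read by CellTiter-Glo luminescence. Media-only wells were set as complete cell-killing and DMSO as no toxicity.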
HT1080 IDH1KD tx = toxicity to HT-1080 IDH1 knockdown cells (counter line) | HT-1080 IDH1 knockdown viability, ATP luminescence, 48 h | Potency, µM (series often up to 46.1 µM), inactives show at the highest dose activity, negative = toxicity, most hits filed as cytotoxic | 2% of 360,000 active | AID 686971;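 note: 0% = DMSO wells and -100% = cell-free medium wells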
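In this qHTS, HT-1080 cells depleted of IDH1 are exposed for 48 h at 37 °C to compound titrations. Toxicity is scored from CellTiter-Glo luminescence, with DMSO as full viability and medium alone as none.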
TGFb SMAD3 inh = TGF-b pathway inhibition. HepG2 CAGA-GFP TGF-b/SMAD3 reporter, GFP fluorescence, 18 h; TGF-beta stimulated, 500 pg/mL final. Potency, µM (doses to about 46.1 µM), inactives show at the top dose activity, negative = inhibition, actives largely listed as inhibitors. 1.2% of 410,000 active. AID 588855; note: % is set by controls: 0 for no effect and ±100 for the full control effect; nearly all actives have a fitted effect of over 65% in size
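Using HEPG2 CAGA-GFP reporter cells at 1000 cells/well, we pinned test compounds, stimulated with recombinant TGF-beta (500 pg/mL final) and measured total well GFP after 18 h.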
TDP1 cell noCPT = qHTS for Inhibitors of human tyrosyl-DNA phosphodiesterase 1 (TDP1): qHTS in cells in absence of CPT; DT40 Tdp1-/- hTDP1 cells, no CPT, ATP luminescence, 48 h; Potency, µM (titrated, usually from 46.2 µM), for inactives: top-dose activity change, negative = growth inhibition, most hits filed as inhibitors; 15% of 420,000 active; note: % is set by controls: 0 for no effect and ±100 for the full control effect; nearly all actives have a fitted effect of over 55% in size
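Camptothecin absent (DMSO only). Human TDP1-complemented DT40 knockout cells, 400 cells/well, 37 °C for minimum 48 hr; ATP measured via CellTiter-Glo, 30 min dark incubation, luminescence.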
HT1080-NT tox = kills 2HG-producing HT-1080-NT fibrosarcoma cells; 1.6% of 360,000 active; HT-1080-NT fibrosarcoma viability, CellTiter-Glo ATP luminescence, 48 h; Potency, µM (titrated, usually from 46.1 µM), for the others: top-dose activity, negative = less viability, hits mostly cytotoxic;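 note: NT is the 2HG producing partner of a matched IDH1 knockdown line; 0% = DMSO-treated cells and -100% = media-only wells without cells; nearly all actives have a fitted effect of over 55% in size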
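Viability by CellTiter-Glo luminescence after 48 h compound exposure at 37C of HT-1080-NT cells (750/well, RPMI, 5% FBS). % activity scaled between DMSO wells and medium-only wells, then curve-fitted and categorized by curve class.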
* = called active by the depositor; ? = inconclusive; . = no result given; ! = not confirmed by another sample. Calls come from the whole dose curve; as a rule, active = well fitted curve in the direction sought with a large enough effect; inconclusive = small, poorly fitted or top-dose-only effect, or another doubt; inactive = no such curve, though single readings can be large; an effect the other way counts as inactive or inconclusive. Potency is the fitted concentration of half-maximal effect.

SMILES	TDP1 cell CPT	HepG2 viability	HT1080 IDH1KD tx	TGFb SMAD3 inh	TDP1 cell noCPT	HT1080-NT tox
CCC(C)Sc1ccc([C@@H]2[C@H]3C(=O)N(CC)C(=O)[C@H]3[C@]3(C(=O)OC)CCCN23)cc1OC (stereo partly drawn)	23µM*	-5%	0%	-18%	23µM*	1%
CCOc1cc(/C=N/Nc2nc(C)cc(=O)[nH]2)ccc1O	-23%	-1%	10%	67%	6%	22%
CC1CCCCN1CCNC(=O)C1CCCN(c2ncnc3c2nc2n3CCCCC2)C1 (stereo not drawn)	16%	-17%	-11%	-5%	-27%	3%
CC1CCCN(CCCNC(=O)c2coc3nc4ccccc4nc23)C1 (stereo not drawn)	6%	-1%	6%	?	-7%	13%
COc1ccc(C)cc1S(=O)(=O)N1CCCC(C(=O)N2CCN(c3ccccc3F)CC2)C1 (stereo not drawn)	?	12%	-29%	-11%	23µM*	-20%
CCOC(=O)c1cc(C#N)c(Nc2ccccc2OC)nc1C(F)(F)F	0%	-11%	14%	-1%	-14%	9%
COCCCNc1nc2c(c(=O)n(Cc3ccc(F)cc3)c(=O)n2C)n1C	-5%	7%	1%	5%	-4%	7%
CNC(=S)NN=C(C)CCCC(C)=NNC(=S)NC	0.16µM*	-49%	20%	4.5µM*	0.021µM*	11%
CCC1=[N+](CC(=O)c2ccc(C)cc2)CCn2c(C)ccc21	2.9µM*	-28%	?	-36%	2.1µM*	-13%
CC(C)(C)C(=O)COc1ccccc1[N+](=O)[O-]	15µM*	-19%	0%	-10%	?	1%
COc1cc(C=C(c2nc3ccccc3s2)c2nc3ccccc3s2)cc(OC)c1O	23µM*	4%	-23%	?	?	-26%
CCCCCC(=O)NC(NC(=S)N1CCOCC1)C(Cl)(Cl)Cl (stereo not drawn)	?	-31%	-12%	?	?	-1%
Cc1ccc(S(=O)(=O)N/N=C/c2ccccc2F)cc1[N+](=O)[O-]	-7%	27%	10%	15%	-1%	10%
C/C(=N\NC(=O)C(C)n1nc(C)c([N+](=O)[O-])c1C)c1ccccc1O (stereo not drawn)	4.1µM*	-20%	9.2µM*	?	1.8µM*	?
Cc1ccc(N2C(=O)N(CC(=O)N3CCCc4ccccc43)C(=O)C2C)cc1 (stereo not drawn)	?	-1%	3%	-5%	?	8%
CCOc1ccc(CC(=O)Nc2c(C(=O)c3ccccc3)oc3ccc(Cl)cc23)cc1OCC	2%	2%	.	0%	?	.
CCOc1ccc(Br)cc1/C(C)=N\NC1=NCCN1	5.8µM*	-18%	?	-7%	4.6µM*	21µM*
CC(S)C(=O)NCC(=O)O (stereo not drawn)	?	.	.	.	-2%	.
COc1ccc(CCC(=O)Nc2ccc(S(=O)(=O)Nc3nccc(C)n3)cc2)cc1	-6%	11%	7%	3%	-20%	5%
COc1cc(C)c(CN2CCN(C(C)C(=O)NC(C)c3ccccc3)CC2)cc1OC (stereo not drawn)	-9%	-19%	-1%	9%	-25%	-4%
C/C(=N\Nc1cc(Cl)nc(C)n1)c1ccccc1	?	-16%	1%	-2%	-21%	4%
CC1=CC(C)(C)n2c(O)c(C3=NC(=S)NC3=O)c3cc(OC(=O)c4cccc5ccccc45)cc1c32	?	4%	?	-2%	23µM*	0%
COc1cc(Br)c(CNc2cc(C)ccc2C)cc1OC	?	-27%	-22%	?	16µM*	-14%
CC1(OC(=O)C2CCCC2)C(=O)C=C2C=C(c3ccsc3)N(C3CCCCC3)C=C2C1=O (stereo not drawn)	21µM*	-12%	-4%	-1%	21µM*	0%
COc1cc(OC)c(NC(=O)N2CCc3cc(S(=O)(=O)N4CCC(C)CC4)ccc32)cc1Cl	10µM*	-6%	.	.	8.2µM*	.
SMILES	TDP1 cell CPT	HepG2 viability	HT1080 IDH1KD tx	TGFb SMAD3 inh	TDP1 cell noCPT	HT1080-NT tox
COC(=O)Cn1c2c(c3cc(C)ccc31)CCCC2	-9%	-16%	7%	-2%	-12%	8%
NC(=O)C1CCN(C(=O)c2ccc3c(=O)n(Cc4ccco4)c(SCc4ccc([N+](=O)[O-])cc4)nc3c2)CC1	?	-9%	-3%	-4%	?	-5%
COc1ccc(N2CCN(S(=O)(=O)CCNC(=O)Cc3ccc(OC)c(OC)c3)CC2)cc1	-28%	-1%	.	-6%	-23%	.
Cc1cc(=O)n(-c2ccc3ccccc3n2)[nH]1	18µM*	-29%	-25%	-12%	21µM*	?
Cc1nc2ccccc2c2c(N)c3ccccc3n12	?	4%	-9%	-6%	21µM*	?
Cc1ccc(-n2ncc3c(Nc4ccc5c(c4)OCCO5)ncnc32)cc1Cl	?	-20%	.	0%	23µM*	.
CCOCCCNC(=O)CCN1C(=O)c2ccccc2Sc2ncccc21	-9%	-3%	27%	0%	-9%	7%
O=C(N/N=C/c1cccc([N+](=O)[O-])c1)c1cc2ccccc2o1	?	-33%	?	-1%	23µM*	14%
Cn1cc(CN2CCC(n3nccc3NC(=O)c3ccccc3Cl)CC2)cn1	-2%	0%	16%	8%	-5%	14%
CCOc1ccc(NS(=O)(=O)c2c(C)nc3sc(C)c(C)n3c2=O)cc1	18µM*	-2%	.	-32%	?	.
c1ccc(N2CCN(c3nc4ccccc4n4cnnc34)CC2)cc1	?	-30%	3%	-7%	?	5%
O=C(NCCO)c1nc(C(=O)c2ccccc2)c2ccccc2n1	23µM*	1%	11%	-1%	?	14%
COc1cccc(C(=O)N(Cc2ccc(N(C)C)cc2)Cc2ccco2)c1	?	-23%	.	.	?	.
